Assay outcomes as filed in PubChem BioAssay.
Sampled rows, rich in hits. Any-hit rate of the full collection: about 5%.
SENP6 inh – SENP6 protease inhibition; Q9GZR1; Recombinant SENP6 catalytic domain, aminoluciferin luminescence; inhibition, % at 10 µM; hit rate 1.8% among 330,000;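 active = inhibition above about 50% at the single tested dose, limit read from the data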;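 also: plate controls were DMSO wells with enzyme for no effect and DMSO wells lacking enzyme for full effect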
SENP8 block-1 – SENP8 (human) protease inhibition; Q96LD8; recombinant SENP8, Nedd8 substrate fluorescence; inhibition, % at 20 µM; hit rate 0.64% among 360,000; in the data active = inhibition mostly above about 40%, no sharp cut-off; inactive = mostly below about 27%
Target sequence (Q96LD8 whole entry, looked up): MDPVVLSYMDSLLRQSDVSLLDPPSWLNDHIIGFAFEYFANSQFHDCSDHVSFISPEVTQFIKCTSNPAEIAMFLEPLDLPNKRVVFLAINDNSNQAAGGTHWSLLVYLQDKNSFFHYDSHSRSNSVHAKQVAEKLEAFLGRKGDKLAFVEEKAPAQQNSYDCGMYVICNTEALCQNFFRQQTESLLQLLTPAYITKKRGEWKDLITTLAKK
EBI2 block – EBI2 (human) antagonism; P32249; EBI2 beta-arrestin recruitment, luminescence, 7a,25-OHC stimulated; inhibition, % at 5 µM; hit rate 0.81% among 360,000; AID 651636; in the data active = inhibition above about 38%;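 also: enzyme fragment complementation signal reports receptor beta-arrestin coupling in cells; 0% = agonist plus DMSO wells and 100% = wells without agonist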
AHR act – human AHR activation; hit rate 2.5% among 320,000; P35869; activation, % at 5 µM; AHR-responsive luciferase reporter cells, luminescence; in the data active = activation above about 47%;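 also: 0% = vehicle wells and 100% = reference agonist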
SENP8 block-2 – inhibitors of human SENP8 protease. Q96LD8. purified SENP8, Z-RLRGG-aminoluciferin cleavage, luminescence. inhibition, % at 10 µM. hit rate 1.2% among 330,000; in the data active = inhibition above about 50%
SENP7 block – SENP7 protease inhibition. recombinant SENP7, Z-RLRGG-aminoluciferin luminescence, 40 min. inhibition, % at 5 µM. hit rate 1.5% among 330,000. AID 434973;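 active = inhibition above about 50% at the single test dose, limit read from the data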;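 also: plate controls were DMSO with enzyme for no effect and no enzyme buffer wells for full effect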
EBI2 antag conf – EBI2 (human) antagonism, single concentration confirmation; shares compounds with EBI2 block; EBI2 beta-arrestin luminescence, 7a,25-OHC antagonism; inhibition, % at 5 µM; hit rate 29% among 2,400; AID 651997;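 active = inhibition of at least 50%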
EBI2 ag – counter-screen for EBI2 antagonists: EBI2 agonist activity; EBI2-expressing cells, agonist mode, luminescence, 60 min; 0% vehicle, 100% 7α,25-dihydroxycholesterol control; 2,400 tested, under 10 active; AID 652000; activation, % at 5 µM; shares compounds with EBI2 block;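 active = activation of at least 50%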
bGal cs – beta-galactosidase inhibition counter-screen; inhibition, % at 5 µM; AID 652176; hit rate 1% among 2,400; purified beta-galactosidase, luminescent Galacton Star, 15 min; shares compounds with EBI2 block;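 active = replicate-average signal at least 3 plate SD below neutral wells, shown as high inhibition, flagging enzyme-inhibiting false positives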;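 also: 0% = DMSO wells with enzyme and 100% = wells lacking enzyme; higher means stronger loss of beta-gal luminescence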
* = called active by the depositor; x = no result given.

SMILES	SENP6 inh	SENP8 block-1	EBI2 block	AHR act	SENP8 block-2	SENP7 block	EBI2 antag conf	EBI2 ag	bGal cs
O=C1C=C(c2ccc3ccccc3c2)C[C@@H](c2ccc(F)cc2)C1	-17	-229	77*	13	-12	-8	43	-1	-8
COc1ccc(C(=O)C2CCN(C(=O)c3ccc(OC)cc3)CC2)cc1	-11	12	58*	2	1	8	34	0	-17
O=C(CN1CCN(S(=O)(=O)c2ccccc2)CC1)Nc1ccc(Cl)c(Cl)c1	4	12	61*	-3	-3	0	45	1	-2
CC(C)CN(CCCNC(=O)CN1N=C(c2ccc(Cl)cc2)CCC1=O)CC(C)C	-15	23	5	6	-7	-11	x	x	x
COC(=O)[C@@]1(Cc2ccc(F)cc2)[C@H]2c3cc(C(=O)N4CCCC4)n(CCc4c[nH]c5ccccc45)c3C[C@H]2CN1C(=O)c1ccccc1	x	-2	53*	x	x	x	24	0	-8
CCOc1ccc(Cl)cc1-c1cc(C(=O)Nc2ccc(C(C)C)cc2)[nH]n1	x	14	30	x	x	x	x	x	x
CC(C)c1ccc(C(=O)N2CCCCC2c2cc(C(=O)Nc3ccncc3)no2)cc1 (stereo unspecified)	x	16	-7	x	x	x	x	x	x
O=C1Nc2c(Cl)cccc2C1=O	x	-4	27	x	x	x	x	x	x
O=C(Nc1oc2ccccc2c(=O)c1-c1ccc(Br)cc1)c1ccco1	8	-13	4	1	-3	5	x	x	x
Cc1ccc(S(=O)(=O)N2C[C@@H]3[C@H]4CC[C@H](C4)[C@@H]3[C@@H](C)[C@H]2c2ccn(Cc3ccccc3)c2)cc1	x	-1	30	x	x	4	x	x	x
C=CCN(c1ccccc1OC)S(=O)(=O)c1cccc(C(=O)Nc2nnc(C3CC3)s2)c1	2	-23	-3	6	2	-1	x	x	x
Brc1ccc(OCc2nnnn2-c2ccccc2)cc1	-4	15	80*	-3	0	7	64*	0	-13
CCCC(=O)NNc1c2ccccc2nc2ccccc12	-9	-401	-5	-7	-1	-1	x	x	x
C=CCOc1ccc(C(=O)/C=C2/C(=O)Nc3ccccc32)cc1	-19	16	59*	8	-1	-4	52*	-1	-9
Cc1ccc(NC(=O)c2csc(-c3ccccc3)c2C)cc1	x	10	26	x	x	x	x	x	x
C[C@H]1CN([C@@H](C)CO)C(=O)CCCn2cc(nn2)CO[C@@H]1CN(C)S(=O)(=O)c1ccc(Cl)cc1	x	8	-3	x	x	x	x	x	x
Cc1csc2c(=O)sc(NC(=O)c3ccc(F)cc3)nc12	-22	-123	-2	8	-2	4	x	x	x
CC(=O)c1nc(-c2ccccc2)sc1C	1	13	6	-3	-5	6	x	x	x
CCC1CCCCN1C(=S)Nc1ccc(OC(F)F)cc1 (stereo unspecified)	-6	14	55*	0	-8	-5	0	0	2
Cc1ccc(C(=O)CNc2ccc(Cl)cc2)cc1	-20	31	57*	-5	-8	0	76*	-3	2
COc1ccc(N2CCN(C(=O)COc3ccc4ccccc4c3)CC2)cc1	-8	27	85*	2	-3	1	35	1	5
CCn1c(O)c(/C=C2\C=Nc3ccccc32)sc1=Nc1ccccc1	-24	16	53*	9	-8	6	38	0	2
COc1ccc(S(=O)(=O)N2CCN(C(=O)COc3ccc(C)c(C)c3)CC2)cc1OC	-3	11	77*	3	-8	8	32	-2	-12
